Source: PubChem BioAssay (NCI)
Compounds without any hit were thinned out: in the full panel of roughly 83,000, 20% have a hit.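 Activity criterion: percent growth below 10, measured after cells in 96-well plates were exposed to a single compound concentration for 48 hours.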 Unmarked numbers belong to inactive results. Activity calls are given as the source filed them.

test system: OVCAR-4 ovarian; experiment: NCI-60 one-dose screen, 48 h (100 = growth as untreated, 0 = no growth, -100 = all killed); conditions: 10 µM unless noted
Method: Growth inhibition of the OVCAR-4 human tumor cell line is measured as a screen for anti-cancer activity. Cells are grown in 96 well plates and exposed to the test compound for 48 hours. Compounds are tested at a single concentration, which is 10^-5 M for most compounds. The reported endpoint is percent growth (GI% or GIPRCNT), where numbers from 0 - 100% represent growth inhibition, and numbers from -100% - 0 represent cell death. For example, a value of 40 represents 60% growth inhibition. A value of 0 means no net growth occurred over the course of the experiment. A value of -40 indicates 40% of cells at the beginning of the experiment died by the end of the experiment. A value of -100 means all cells are dead at the end of the experiment.
NCI-60 Human Tumor Cell Lines Screen was performed using the standard one-dose NCI protocol, which is described in more detail at https://dtp.cancer.gov/discovery_development/nci-60/default.htm.
Compounds with GIPRCNT values below 10 were considered active. Activity score was based on GIPRCNT using the following formula: […]
Score is 0 for GIPRCNT values of 100 or above, 50 for GIPRCNT values of 0, and 100 for GIPRCNT values of -100.

Structure (SMILES)	growth
N=C(N)c1ccc(-c2ccc(-c3cc(Cl)cc(Cl)c3)o2)o1	-76.3% (active)
Cc1cccc(N2CCN(CC(O)COc3ccc(Cl)cc3)CC2)c1 (stereo not given)	115%
COc1ccc(C(=O)Nc2cccc(C3CC(=O)c4c(cc(OC)c(OC)c4OC)O3)c2)cc1 (stereo not given)	43.5%
O=C(O)/C(=C\c1ccc(Cl)cc1)c1ccc(Cl)cc1	90.5%
COc1ccccc1NC(=O)Cn1cc(CN2CCN(c3ccnc4cc(Cl)ccc34)CC2)nn1	94.1%
CCCNC(=O)Oc1ccc(/C(=C(/C)Cc2ccc(OC)cc2)c2ccc(OCCCN(C)C)cc2)cc1	85.2%
CCn1c(=S)[nH]c2c(=O)n(C)c(=O)n(C)c21	114%
COc1ccc(/C=N/C2=C(C#N)C(c3cccc(Cl)c3)c3c(ccc4ccccc34)O2)cc1 (stereo not given)	52.8%
O=S(=O)(Nc1ccc(Cl)cc1)c1ccc(-c2cnc(C3CC3)o2)cc1	63.7%
COc1ccc(C(=S)N2CCN(c3ccccc3Cl)CC2)cc1OC	99.9%
O=C(O)CCCN1C(=O)/C(=C/C(Cl)=C/c2ccccc2)SC1=S	46.8%
O=C1/C(=C/c2ccc(Cl)cc2)COc2ccc(O)c(O)c21	27.6%
COc1ccc2[nH]cc(-c3nc(-c4c[nH]c5ccncc45)cs3)c2c1	47.3%
O=C(CCCCC1CCSS1)Nc1ncnc2n[nH]c(-c3ccc(Oc4ccccc4)cc3)c12 (stereo not given)	108%
O=C1Nc2ccc(I)cc2C1=O	101%
CCCC(O)Cn1ncc(C(=O)OCC)c1NC(=O)NCc1ccccc1F (stereo not given)	87.1%
CC1(C)CC[C@]2(C(=O)O)CC[C@]3(C)C(=CC[C@@H]4[C@@]5(C)C/C(=C/O)C(=O)C(C)(C)[C@@H]5CC[C@]43C)[C@@H]2C1	63%
C=C1C(=O)O[C@H]2[C@H]1CC/C(COC(=O)CSCCSCC(=O)OC/C1=C/CC[C@@]3(C)O[C@H]3[C@H]3OC(=O)C(=C)[C@@H]3CC1)=C\CC[C@@]1(C)O[C@@H]21	40.4%
Clc1ccc2c(c1)N(c1ncnc3ccc(-c4cnc5[nH]ncc5c4)cc13)CC2	26.9%
O=c1oc2ccccc2cc1C1=NN=C(SCc2ccccc2)SC1	88.9%

Structure (SMILES)	growth
CCCC(=O)NC(c1ccc2c(c1)OCO2)c1ccc2cccnc2c1O (stereo not given)	14.5%
Nc1ncnc2c1N=C(c1ccc3c(c1)OCO3)CC(c1cccc(Nc3ccnc4cc(Cl)ccc34)c1)N2 (stereo not given)	60.7%
O=C1NC(=O)c2c1c1c3ccccc3ccc1c1[nH]c3ccc(Br)cc3c21	10.3%
O=C(CN1C(=O)CCC1=O)Nc1ncc(Cc2ccc(F)cc2)s1	101%
O=S(=O)(NCCNc1cc(-c2c(-c3cccc(O)c3)nc3sccn23)ccn1)c1ccc(C(F)(F)F)cc1	22.1%
C1=CN2CC(c3ccccc3)=NNC2c2ccccc21 (stereo not given)	83%
CC[C@]12C=CCN3CC[C@@]4(c5cc(NC(=O)CCC(=O)OCc6cn(Cc7ccc(F)cc7)nn6)c(OC)cc5N(C)[C@H]4[C@@](O)(C(=O)OC)[C@@H]1OC(C)=O)[C@@H]32	98.2%
C[C@H](NC(=O)[C@@H](C)N)[C@H](Oc1ccc2c(cnn2-c2ccc(F)cc2)c1)c1ccc2c(c1)OCCO2	60.7%
O=C1Nc2ccccc2[C@]12CC(c1ccccc1)=NN2	84.5%
CCCCCCC1(C)NCCO1 (stereo not given)	96%
Nc1ncnc2c1N=C(c1ccc(Cl)cc1)CC(c1ccc3c(c1)OCO3)N2 (stereo not given)	98.6%
CNC(=O)c1cc(Oc2ccc3c(c2)sc2nc(-c4cc(OC)c(OC)c(OC)c4)cn23)ccn1	46.2%
O=C(Nc1nc2ccc(F)cc2s1)c1cccnc1Nc1ccc(Cl)cc1	-13.1% (active)
O=C(CCCCCCN1CC(=O)N2[C@H](c3cc(Br)cs3)c3[nH]c4ccccc4c3C[C@H]2C1=O)NO	63%
C=C(C)[C@@H]1CC[C@]2(C(=O)O)CC[C@]3(C)[C@H](CC[C@@H]4[C@@]5(C)C[C@@H](Cc6cn(CCO[C@@H]7O[C@H](COC(C)=O)[C@H](OC(C)=O)[C@H](OC(C)=O)[C@H]7OC(C)=O)nn6)[C@H](O)C(C)(C)[C@@H]5CC[C@]43C)[C@@H]12	72.8%
Cc1ccc2c3c(c(=O)[nH]c2c1)C1(C(C#N)=C(N)O3)c2cc(Br)ccc2-c2ccc(Br)cc21	-50% (active)
COc1ccc(OC)c(C(=O)/C=C/c2cc3c(c(OC)c2OC)OCO3)c1	63.4%
COc1cc(OC)c2sc(-c3ccc(-n4cncc4-c4ccc(OC)c(OC)c4)cc3)nc2c1	52.9%
C=C(CNCCc1ccc(O)cc1)[C@@H]1CC[C@]2(CO)CC[C@]3(C)[C@H](CC[C@@H]4[C@@]5(C)CCC(NCCO)C(C)(C)[C@@H]5CC[C@]43C)[C@@H]12 (stereo not given in full)	-15.9% (active)
Cc1ccc(CNc2ccc(Cl)cc2NCc2ccc(C)c(O)c2)cc1O	27.8%
